Assay outcomes: PubChem BioAssay, several laboratories
Compounds with a hit are over-represented: about 28% of the library has one in this group of screens.
CYP2C19 act – human CYP2C19 activators, primary screen, biochemical, luminescence; Cytochrome P450 2C19 (Homo sapiens), P33261; recombinant CYP2C19, luciferin-H EGE luminescence; stronger effect = higher value; 0 = fully inhibited enzyme, 1 = untreated enzyme; activation factor at 5 µM; 96,000 tested, under 10 active; AID 1025, 2008;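 active = activation factor of at least 2 at 5 µM in the primary screen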;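 also: 0 = wells with 2.5 mM tranylcypromine and 1 = vehicle-only wells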
CYP2C9 inh – blockers of cytochrome P450 2C9 activity – biochemical, luminescence, ADME assay, primary screen. AID 777, 2007. inhibition, % at 5 µM. CYP2C9 Supersomes, luciferin-H conversion. 96,000 compounds, 20% hits;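 active = blocking of liver enzyme CYP2C9 beyond about 50% at 5 µM, limit read from the data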
CYP2C9 act – human CYP2C9 activators, primary screen, biochemical, luminescence. recombinant CYP2C9, luciferin-H conversion; stronger effect = higher value; factor 1 = untreated enzyme, 0 = blocked. 96,000 compounds, 1.4% hits. Cytochrome P450 2C9 (Homo sapiens), P11712. activation factor at 5 µM;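 active = activation factor of 2 or more for CYP2C9 at a 5 µM dose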;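 also: 0 = sulfaphenazole-blocked wells and 1 = vehicle-only wells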
D1 allo mod – D1 CRE-luciferase signal change, two-sided – cell-based, HEK293 D1, dopamine EC30, D1 allosteric modulator project, primary screen | D(1A) dopamine receptor (Homo sapiens), P21728 | dopamine EC30 potentiation; actives deviate in either direction | B-score at 10 µM | 58,000 compounds, 5.9% hits;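 active = luminescence count or its row- and column-corrected plate score outside the 99.7% band of the plate's sample wells, on either side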
Target sequence (P21728 whole entry, looked up): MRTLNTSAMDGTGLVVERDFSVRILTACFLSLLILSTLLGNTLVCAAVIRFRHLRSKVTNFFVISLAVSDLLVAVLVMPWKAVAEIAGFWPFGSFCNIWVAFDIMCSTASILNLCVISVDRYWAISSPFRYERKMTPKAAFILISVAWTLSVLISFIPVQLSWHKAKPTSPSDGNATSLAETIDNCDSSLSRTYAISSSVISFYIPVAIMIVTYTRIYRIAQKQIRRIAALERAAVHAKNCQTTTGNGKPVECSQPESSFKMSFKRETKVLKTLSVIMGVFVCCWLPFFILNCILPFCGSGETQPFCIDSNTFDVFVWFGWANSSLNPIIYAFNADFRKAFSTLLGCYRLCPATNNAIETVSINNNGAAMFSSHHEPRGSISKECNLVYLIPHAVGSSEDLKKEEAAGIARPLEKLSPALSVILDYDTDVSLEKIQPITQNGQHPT
hDAT+cocaine – changed hDAT dopamine uptake under cocaine IC80, either direction, primary screen, cocaine antagonist project, cell-based, LLC-PK1 hDAT, [14C]-dopamine uptake, MLSMR. B-score at 10 µM. LLC-PK1 hDAT cells, [14C]-dopamine uptake with cocaine IC80; actives deviate in either direction. 110,000 compounds, 1.3% hits;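 active = Z score or B-score, a plate-position-corrected score, falls beyond the plate's 99.7% confidence bounds, in either direction; inactive = both scores lie inside the 99.7% bounds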;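 also: scored against the spread of the other compound wells on the same plate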
CYP2C19 inh – blockers of cytochrome P450 2C19 activity – biochemical, luminescence, ADME assay, primary screen; P33261; CYP2C19 Supersomes, luciferin-H EGE luminescence, 30 min; inhibition, % at 5 µM; 96,000 compounds, 21% hits; AID 778, 2007;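 active = CYP2C19 inhibition above a set limit at 5 µM in the primary screen, cut at about 50% in these data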;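 also: plate controls were negative control wells for no effect and 2.5 mM tranylcypromine positive control for full effect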
* marks the source's active call; other numbers are inactive results; . = no result given.

SMILES	CYP2C19 act	CYP2C9 inh	CYP2C9 act	D1 allo mod	hDAT+cocaine	CYP2C19 inh
CC(=O)O[C@@H]1[C@@]2(C)O[C@H]2CC[C@]23O[C@H]2[C@H](OC3=O)C2=C(C)C(=O)O[C@@]21O	.	.	.	.	0.619	.
Cc1ccc2c(c1)-c1c(cnn1CC(=O)N1CCCN(Cc3ccccc3F)C1)CO2	0.6	14.8	0.9	-2.94*	-0.366	35.3
COc1cc2c(cc1OC)CN(c1ccc(-c3ccccc3OC)nn1)CC2	0.4	-139.7	2.4*	-0.71	1.14	62.5*
COc1ccc(-c2csc(NC(=O)C3CCCO3)n2)cc1 (stereo unspecified)	0.8	19.1	0.8	2.36	-0.449	15.6
COc1ccc(C2C=C(c3cccs3)Nc3nc(CCCO)nn32)cc1 (stereo unspecified)	0.8	47.2	0.5	0.0843	0.466	18.1
COc1ccc(N2CCC(CNC(=O)Nc3ccc(C)c(C)c3)C2)cc1 (stereo unspecified)	.	.	.	-0.92	.	.
O=C(CSc1nc2nc[nH]c2c(=O)[nH]1)NC1CCCCC1	1.2	-12.0	1.1	.	-0.24	-15.6
Cc1cc(NCc2ccccc2)nc2ccccc12	.	.	.	.	0.446	.
Cc1ccnc(SCC(=O)n2c3c(c4ccccc42)CC(C)CC3)n1 (stereo unspecified)	0.8	10.6	0.9	.	-0.62	23.8
COC(=O)c1ccc2nc(C3CCCCC3)c3c(c2c1)CCC3	.	.	.	.	-0.121	.
Cc1c(C(=O)Nc2ccc(Cl)cc2)c2ccccn2c1C(=O)c1ccc([N+](=O)[O-])cc1	0.8	80.6*	0.2	.	0.343	17.3
CC(C)Cn1c(N)c(C(=O)NCC2CCCO2)c2nc3ccccc3nc21 (stereo unspecified)	0.4	85.3*	0.1	.	0.853	64.7*
CCOc1cc(N2CCOCC2)c(OCC)cc1NS(=O)(=O)c1ccc(Cl)s1	0.1	60.2*	0.4	-0.409	0.338	93.1*
Cc1nc2c(sc3nc4c(cc32)COC(C)(C)C4)c(=O)o1	0.8	71.6*	0.3	.	0.813	16.4
COc1cc(C2CC(=O)NC3=C2C(=O)CC(C)(C)C3)ccc1O (stereo unspecified)	1	1.4	1	0.093	0.0659	-0.1
COCCCNC(=O)c1ccc(Cn2c(=O)[nH]c3ccccc3c2=O)cc1	.	.	.	0.668	.	.
COc1cc(CNn2cn[nH]c2=S)cc(Cl)c1OCc1ccccc1	0.2	23.2	0.8	.	0.146	82.5*
Cc1ccc(S(=O)(=O)N(CC(=O)N2CCN(c3ccc(F)cc3)CC2)C2CCCCC2)cc1	0.6	51.5*	0.5	.	1.03	41.7
O=C1CCCN1CCC1CCN(C2CC(=O)N(c3ccc(Cl)cc3)C2=O)CC1 (stereo unspecified)	1.2	-29.7	1.3	-0.161	-0.674	-18.0
COc1ccc(-c2nc(-c3ccc(NC(=O)c4ccncc4)cc3)no2)cc1OC	1	29.2	0.7	-6.71*	-0.362	0.7
Cc1ccnc(SCC(=O)Nc2oc(-c3ccccc3)c(-c3ccccc3)c2C#N)n1	0.6	88.5*	0.1	-0.22	0.711	36.5
CC(=O)c1sc(NC(=O)C2COc3ccccc3O2)nc1C (stereo unspecified)	.	.	.	-8.5*	-0.496	.
O=C(COc1ccccc1Br)NCc1ccco1	0.8	1.3	1	.	-1.04	23.3
O=C(NCc1ccco1)c1nn2c(C(F)(F)F)cc(-c3cccs3)nc2c1Br	0.8	73.1*	0.3	.	-0.668	15.0
CCCCC(=O)Nc1ccc(NC(=O)CC)cc1OC	0.9	40.0	0.6	-0.723	-0.735	9.5
SMILES	CYP2C19 act	CYP2C9 inh	CYP2C9 act	D1 allo mod	hDAT+cocaine	CYP2C19 inh
O=c1cc(-c2ccccc2)nc2nc(-c3ccccc3)[nH]n12	1	58.8*	0.4	-0.0378	-0.204	-0.6
CCOC(=O)c1sc(N(Cc2ccccc2)C(=O)CSc2ncn[nH]2)nc1C	1	78.8*	0.2	.	-0.89	4.9
CCn1nnnc1SCC(=O)c1cc(OC)ccc1OC	0.1	42.5	0.6	.	0.00181	93.1*
CCOC(=O)CSc1nc2ccc(NC(C)=O)cc2s1	0.4	72.4*	0.3	-0.426	-0.81	56.7*
Cc1cc(C(=O)COC(=O)CN(C)S(=O)(=O)c2ccc(Cl)cc2)c(C)n1Cc1cccs1	0.3	-6.7	1.1	.	-0.793	73.7*
O=C(O)CCCCCNC(=O)CCn1cnc2ccccc2c1=O	1	4.9	1	0.634	-0.108	2.9
CCOc1ccc(N(Cc2cc3ccc(C)cc3[nH]c2=O)S(C)(=O)=O)cc1	0.9	3.6	1	.	0.107	10.9
O=C(Nc1ccccc1N1CCCC1)c1cccnc1Cl	.	.	.	.	-1.7	.
CCc1nnc(NC(=O)c2ccc(NS(=O)(=O)c3ccccc3)cc2)s1	.	.	.	0.0362	-0.0421	.
Cc1cc(C(=O)NCc2ccco2)cs1	0.5	47.8	0.5	0.168	-1.02	48.6
O=c1cc(Cn2ccnc2)c2cc3c(cc2o1)CCC3	0	47.9	0.5	0.765	-0.603	100.4*
Cc1ccc(CNC(=O)C2C3C=CC(C3)C2C(=O)O)cc1 (stereo unspecified)	0.5	12.9	0.9	-1.09	1.63	53.4*
COc1cc(CNn2nnnc2N)cc(Br)c1OCc1c(Cl)cccc1Cl	0.6	38.0	0.6	.	-0.183	42.9
Cc1ccc(Nc2[nH]c(=O)c3ccccc3c2C(=O)c2ccccc2)cc1	.	.	.	.	0.209	.
O=C(CSc1nnc(-c2ccncc2)n1-c1ccc(Cl)cc1)NCc1cccs1	0	76.8*	0.2	.	0.364	96.0*
COC(=O)C1CSC(C(=O)OC)N1C(=O)CN1CC(C)OC(C)C1 (stereo unspecified)	1	-12.9	1.1	.	-0.155	-1.4
O=C(Cn1ncc2c1-c1ccccc1OC2)N1CCN(Cc2ccc3c(c2)OCO3)CC1	0.9	68.4*	0.3	0.531	0.48	7.8
COC(=O)c1[nH]c2ccc(C)cc2c1NC(=O)Oc1ccccc1	0.8	2.0	1	.	-0.441	18.2
CCN(CC)S(=O)(=O)c1cc(C(=O)O)ccc1Cl	1.2	-11.6	1.1	0.0209	-0.163	-24.3
Cc1cccc(NC(=O)c2ccc(S(=O)(=O)N(C)C)cc2)c1	1.2	-7.3	1.1	-1.19	3.06*	-17.0
CCOC(=O)c1sc(NC(=O)CSc2n[nH]c(-c3ccccc3)n2)c(C#N)c1C	0.8	72.1*	0.3	-2.11	.	19.3
N#Cc1c(NC(=O)Cn2cnc3ccccc3c2=O)oc(-c2ccccc2)c1-c1ccccc1	0.7	83.4*	0.2	-4.71*	-0.473	33.6
